# Compounds with a hit are over-represented: about 7.2% of the library has one in this group of screens.
# Sm TGR block = inhibitors of Schistosoma mansoni thioredoxin glutathione reductase | Q962Y6 | purified TGR, DTNB reduction, TNB absorbance 405 nm | Potency, µM (series often up to 114 µM), without a hit: at the highest dose activity change, negative = inhibition, actives largely listed as inhibitors | 360,000 compounds, 3% hits; also: nearly all actives have a fitted effect of over 60% in size
#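 TGR 20 nM + NADPH 100 uM (dispensed conc.), cpd preinc 15 min RT; start with NADPH (500 uM addition) then DTNB (15 mM addition). Kinetic TNB absorbance, 405 nm filter. Four-parameter Hill fit across titration.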
# Marburg entry inh = blocks Marburg virus binding to or entry into cells | Potency, µM (titrated, usually from 37.8 µM), without a hit: at the top dose activity change, negative = inhibition, hits mostly inhibitors | Marburg virus pseudotyped entry inhibition, cell reporter | AID 540276 | 300,000 compounds, 1.8% hits; calls by dose curve; tested in HEK293 cells
# FMDV antiviral = blocks foot and mouth disease virus. FMDV antiviral cell-based qHTS. Potency, µM (doses to about 57.9 µM), for the others: at the highest dose activity change, negative = inhibition, usual class: inhibitors. 410,000 compounds, 1.2% hits. AID 1159524; calls by dose curve; tested in HEK293T cells; also: read-out not given here; nearly all actives have a fitted effect of over 45% in size
# HCV inh = inhibitors of hepatitis C virus infection. 340,000 compounds, 3.4% hits. Huh7.5.1 HCVcc-Cre infection, luciferase reporter, 44 h. Potency, µM (highest dose often 41.8 µM), without a hit: at the highest dose activity change, negative = inhibition, actives largely listed as inhibitors
#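 Infectious HCVcc-Cre (~0.5 moi) was added to cells just after compound, with cells seeded 4 h earlier at 1,000 per well. Luciferase activity after 44 h culture reported infection; substrate was incubated 15 min at room temperature before reading.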
# LASV entry inh = blocks Lassa virus binding to or entry into cells; AID 540256; 300,000 compounds, 1.2% hits; Lassa virus pseudotype entry inhibition, cell reporter; Potency, µM (top dose mostly 37.9 µM), without a hit: at the highest dose activity change, negative = inhibition, hits mostly inhibitors; calls by dose curve; tested in HEK293 cells; also: nearly all actives have a fitted effect of over 50% in size
# RE007 growth inh = less growth of the S. pombe RE007 Vpr strain; S. pombe RE007 Vpr strain, BacTiter-Glo ATP luminescence, 24 h; Potency, µM (series often up to 92.2 µM), for inactives: at the top dose activity change, negative = less growth, most hits filed as inhibitors; 360,000 compounds, 0.21% hits; active = well fitted falling curve with a large enough effect; inconclusive = small, poorly fitted or top-dose-only effect; inactive = no such curve, though single readings can be large or run the other way; also: nearly all actives have a fitted effect of over 50% in size
#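 Fission yeast RE007 carrying one integrated HIV-1 vpr copy, seeded at OD 0.01 in PMG+AL medium with 23 nL pinned compound. Grown 24 h at 30 degrees; viability read by BacTiter-Glo luminescence after 5 min.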
# Active calls of the source: *; ? = inconclusive; · = no result given; [ ] = another dose, or the depositor's remark. Unless noted, calls follow the shape of the dose curve; as a rule, active = well fitted curve in the direction sought with a large enough effect; inconclusive = small, poorly fitted or top-dose-only effect, or another doubt; inactive = no such curve, though single readings can be large; an effect the other way counts as inactive or inconclusive. % is scaled to controls: 0 for no effect and ±100 for the full control effect; potency is read from the fitted curve at half-maximal effect.
SMILES,Sm TGR block,Marburg entry inh,FMDV antiviral,HCV inh,LASV entry inh,RE007 growth inh
CCN(CC)S(=O)(=O)c1cc(OC)ccc1N=Nc1ccc(O)c2ncccc12,-0.7%,·,-19.7%,5.01µM*,·,·
CCOc1ccc(NS(=O)(=O)c2ccc3[nH]cc(C(=O)N4CCCC4)c(=O)c3c2)cc1,-7.1%,-6.7%[46.1 µM],4.5%,·,-19.8%[46.1 µM],·
COC(=O)c1cc(NC(=O)[C@H](CCS(C)(=O)=O)N2Cc3ccccc3C2=O)cc(C(=O)OC)c1,-35.9%,0.6%[46.1 µM],21.7%,·,0.8%[46.1 µM],·
CCN(Cc1ccncc1)Cc1nc(Cc2ccccc2Cl)no1,7.6%,·,?,11.2µM*,·,-3.2%
CCc1cccc(C)c1NC(=O)COC(=O)c1cc([N+](=O)[O-])ccc1N1CCOCC1,3.8%,?,-20.6%,10µM*,-17.9%,4.8%
Cn1cnnc1SCC(=O)c1cc2ccccc2oc1=O,8.91µM*,12.8%,·,22.3%,-0.5%,-9.6%
COc1ccc2oc(C(=O)OCC(=O)c3ccc4c(c3)OCCO4)c(C)c2c1,3.5%[11.4 µM],?,?,4.9%,16.4µM*,-1.2%
CC(C)[C@H]1CN=C2N(C[C@H](C)NC(=O)CCC3CCCCC3)[C@H](Cc3ccc(O)cc3)CN21,20µM*,·,-18.9%,4.5%,·,?
CCn1nnc(-c2ccccc2NC(=O)c2cc(OC)c(OC)c(OC)c2)n1,12.7%[11.4 µM],?,·,?,?,-6.3%
COc1ccc(NC(=O)C2Cc3c(-c4ccc5c(c4)OCO5)ccnc3O2)cc1OC (stereo unspecified),·,·,11.2µM*,·,·,-22.9%
CC(=O)c1ccc(N2CCN(C(=O)CCS(=O)(=O)c3ccc4c(c3)oc(=O)n4C)CC2)cc1,0.0%,·,-17.5%,·,?,·
CCc1nc2ccc(C(=O)N3CCN(C(=O)c4ccco4)CC3)cn2c1N(CC)Cc1cccc(Br)c1,·,·,?,·,·,-20.9%
O=C/C=C/c1c(-c2ccccc2)cc2oc3ccccc3cc1-2,20µM*,-23.1%[46.1 µM],-8.4%,?,?,-27.4%
OCCN1CCN(Cc2ccc3c(c2)CN(Cc2cc4ccccc4o2)CCO3)CC1,·,·,4.1%,·,·,·
CCCCNC(=O)C(c1ccc(-c2ccccc2)cc1)N(CCN1CCOCC1)C(=O)CCCCCN1C(=O)NC(c2ccc([N+](=O)[O-])cc2)C(C(=O)OCc2ccccc2)=C1C (stereo unspecified),6.5%,?,·,3.2%[8.37 µM],0.4%,·
CC1(Cc2ccc3c(c2)OCO3)C(=O)Nc2c(Cl)ccc(Cl)c21 (stereo unspecified),·,·,0.0%,·,·,-11.4%
CN(C)c1cccc(C(=O)Nc2cccc(F)c2)c1,-26.1%,?,43.3%,0.8%,?,?
Cc1ccc(C)c2sc(NC(=O)c3ccc(S(=O)(=O)N4CCC(C)CC4)cc3)nc12,7.5%,·,0.0%,·,-18.0%[46.1 µM],·
COc1cc(N/N=C(\C)c2ccc(O)c(C)c2)nc(-c2ccccc2)n1,-5.1%,?,1.8%,?,?,?
O=S(=O)(c1ccc(-c2cnc(C3CC3)o2)cc1)N1CCN(c2cccc(Cl)c2)CC1,3.8%,·,?,·,2.9%[46.1 µM],·
Cc1cc(C)c2nc(NNC(=O)c3ccc(S(=O)(=O)N4CCCCC4)cc3)sc2c1,-5.1%,?,-6.0%,6.31µM*,?,4.0%
COc1ccc(/C=N/NC(=O)c2ccc(N(C)S(=O)(=O)c3ccccc3)cc2)cc1,-5.5%,·,?,12.6µM*,·,-1.1%
Cc1ccc(N(CC(O)Cn2c3ccccc3c3ccccc32)S(C)(=O)=O)c(C)c1 (stereo unspecified),-3.1%,16.4µM*,?,-5.2%,1.0%,-7.3%
Cc1cc2c(NC(=O)Nc3ccc(C(C)(C)C)cc3)cccc2nn1,-16.2%,·,?,14.1µM*,·,10.6%
CCOC(=O)COn1c(=O)c(-c2cccs2)[n+]([O-])c2ccccc21,20µM*,18.8%,17.7%,-8.9%,0.8%,-7.9%
C=CCCC1(CCC)C(=O)C(=C(O)c2ccccc2)C(=O)C(CCC)=C1OC (stereo unspecified),·,-1.7%[14.2 µM],·,·,·,·
CCCCCOc1ccc(Cn2ccnc2)cc1[N+](=O)[O-],3.7%,-13.7%,-9.7%,11.2µM*,6.4%,-1.5%
CCN(CC)c1ccc(-c2nc3cnccc3n2C)cc1,0.0%,?,-18.4%,11.2µM*,-24.5%,-20.9%
